Chlamy TAG = increases triacylglycerol in Chlamydomonas reinhardtii | Chlamydomonas reinhardtii TAG, Nile Red fluorescence, 72 h | calls only at 10 µM (by protocol) | actives 0.84% (n = 44,000); call rule not given here;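 note: hits raise Nile Red signal meaning more stored TAG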
An asterisk follows results filed as active; i = inactive; + = active, no number. The sample as a whole holds a higher share of hits than the screen did.

SMILES	Chlamy TAG
O=C(Nc1ccc([N+](=O)[O-])cc1)c1c(F)c(F)c(F)c(F)c1F	+
Cc1ccc(NC(=O)CN2CCOCC2)c(C(=O)c2ccccc2)c1	i
O=C(Nc1ccccc1O)c1ccc([N+](=O)[O-])cc1	i
C1CCN(C2CCN(C3C4CC5CC(C4)CC3C5)CC2)CC1 (configuration not stated)	i
O=C(CSc1ncn[nH]1)n1c2ccccc2c2ccccc21	i
O=C(Nc1ccccc1[N+](=O)[O-])c1ccc(Cl)c(S(=O)(=O)NCCc2ccccc2)c1	i
COc1ccc(CN2CCN(C(=O)c3ccncc3)CC2)c(OC)c1	i
O=C(NCCN1CCOCC1)c1ccccc1NC(=O)C(c1ccccc1)c1ccccc1	i
c1ccc(COc2ccc(OCCn3ccnc3)cc2)cc1	i
Cc1cc(Br)ccc1OCCCN1CCCC1	i
CC1=C(CCN2CCN(C)CC2)C(C)(C)CCC1	i
COc1ccc(N2C(=O)CC(N3CCC(C(O)(c4ccccc4)c4ccccc4)CC3)C2=O)cc1 (configuration not stated)	i
O=[N+]([O-])c1ccc(N2CCN(S(=O)(=O)c3ccccc3)CC2)cc1NCC1CCCO1 (configuration not stated)	i
CN(Cc1ccc([N+](=O)[O-])cc1)C1CCCCC1	+
Cc1cc2c(cc1C)NC(c1ccsc1)C1=C(CC(C)(C)CC1=O)N2 (configuration not stated)	i
Cc1ccc(C(=O)Nc2ccc(I)cc2C)cc1C	i
CN1CC=C(CNc2cccc3c2CCCC3)CC1	+
O=C(Nc1ccc2nsnc2c1)N1CCN(c2ccccn2)CC1	i
C/C(=C\c1ccccc1)CN(C)C1CCN(C)CC1	i
Cc1ccc(S(=O)(=O)Nc2ccc3c(c2)OCCO3)cc1[N+](=O)[O-]	i
OC(COc1ccc(Br)cc1)CN1CCCCCC1 (configuration not stated)	+
COc1ccc(C(=O)NC(C)CCc2ccccc2)cc1[N+](=O)[O-] (configuration not stated)	i
COc1ccc(S(=O)(=O)Nc2cc3oc4ccccc4c3cc2OC)cc1	i
O=C(O)C1CCCCC1C(=O)Nc1nccs1 (configuration not stated)	i
CN1CCN(CC#CC=C(c2ccccc2)c2ccccc2)CC1	+
SMILES	Chlamy TAG
CC1(C)Oc2ccc(NC(=O)c3ccc(C(=O)c4ccccc4)cc3)cc2O1	+
CC1CCCCN1S(=O)(=O)c1ccc(NC(=O)c2ccc(Cl)cc2Cl)cc1 (configuration not stated)	+
CC(NC(=O)C1C2C=CC(C2)C1C(=O)O)c1ccccc1 (configuration not stated)	i
CCOc1ccc(-c2c(C)n([O-])c3c([n+]2=O)CCCCC3)cc1	i
COc1ccc(S(=O)(=O)Nc2ccc(OC)c(OC)c2)cc1Br	i
CC(C)(Oc1ccc(Cl)cc1)c1nc(-c2ccccn2)no1	i
O=C(c1c(F)cccc1F)N1CCN(c2ccc([N+](=O)[O-])cc2)CC1	i
c1cc(CN2CCOCC2)cs1	i
COc1ccc(CN2CCCC(C(=O)N3CCCCC3)C2)c(OC)c1 (configuration not stated)	i
Cc1ccnc(NS(=O)(=O)c2ccc(NC(=O)C(C)Oc3cccc(Cl)c3)cc2)n1 (configuration not stated)	i
Cc1c(C)n2c3c(cccc13)CCC2	i
Cc1ccc(C(NC(=O)C(C)C)c2ccc3cccnc3c2O)cc1 (configuration not stated)	i
CN1CCN(Cc2ccc(-c3ccccc3Cl)o2)CC1	+
N#C/C(=C\c1ccccc1F)c1nn(-c2ccccc2)c(N)c1C#N	i
Cc1ccc(OCC(O)CN2CCN(Cc3ccccc3)CC2)cc1C (configuration not stated)	i
O=C(NC1CCCCCC1)c1ccccc1N(Cc1ccccc1)S(=O)(=O)c1ccccc1	i
CC(NCC(O)COc1ccc(Br)cc1)c1ccccc1 (configuration not stated)	i
CN(CC(=O)Nc1ccc(C(N)=O)cc1)S(=O)(=O)c1ccc(Cl)cc1	i
Cc1cc(C)c(S(=O)(=O)N2CCN(C)CC2)cc1Br	+
Cc1cc(=O)[nH]c(SCC(=O)c2ccccc2)n1	i
Cn1c(SCC(=O)NCc2ccccc2)nnc1-c1ccc(C(C)(C)C)cc1	+
CC1CCc2c(sc(N)c2C#N)C1 (configuration not stated)	i
Cc1cc(C(=O)Nc2ccc(S(=O)(=O)N3CCOCC3)cc2)ccc1[N+](=O)[O-]	i
O=C(NCC1CCCO1)c1ccccc1C(=O)c1ccc(Cl)cc1 (configuration not stated)	i
CCC(C)c1ccc(OCCN2CCCC2)cc1 (configuration not stated)	+
SMILES	Chlamy TAG
Cc1c(NC(=O)c2cc(-c3ccc4c(c3)OCO4)nc3ccccc23)c(=O)n(-c2ccccc2)n1C	i
Cc1cccc(-c2cc(NC(=O)c3ccc([N+](=O)[O-])cc3)n[nH]2)c1	+
COc1ccc(Br)cc1CN1CCC(N2CCCCC2)CC1	i
O=C(COc1ccc(Cl)cc1Cl)Nc1cccc(F)c1	i
O=C(CSc1ccccc1)N1CCN(c2ccc([N+](=O)[O-])cc2)CC1	i
Cc1ccccc1C(=O)Nc1ccccc1C(=O)NCc1ccccc1	i
c1cc2c(cc1CN1CCCCC1)OCO2	i
Oc1ccc(Br)cc1CN1CCN(C2CC3CCC2C3)CC1 (configuration not stated)	i
C1=CC2CC1CC2CN1CCOCC1 (configuration not stated)	i
NS(=O)(=O)c1ccc(N/C=C/C(=O)c2ccc(Cl)s2)cc1	i

High-throughput results from PubChem BioAssay.
